Measured values from the supplement of paper PMC13380429.

Tested on: Vero E6 infected with SARS-CoV-2
Test: inhibition of SARS-CoV-2 cytopathic effect; higher = more antiviral protection, active = above 15
Conditions: 48 h

Measured: inhibition of SARS-CoV-2 cytopathic effect

CNC(=O)c1ccc2c(c1)CCO[C@H]2CCN1CCN(c2ccc(C(N)=O)cc2)CC1
inactive: 1 nM 1.05% | 8.33 nM -0.55% | 100 nM 1.37% | 833.33 nM -1.27% | 10000 nM 3.34%

CCOc1ccc2ccccc2c1C(=O)N[C@@H]1C(=O)N2[C@@H]1SC(C)(C)[C@@H]2C(=O)O [nafcillin]
inactive: 1 nM -2.44% | 8.33 nM 1.27% | 100 nM -1.26% | 833.33 nM -1.73% | 10000 nM -0.95%

O=C(O)c1ccc2[nH]cc(CCCCN3CC=C(c4ccccc4)CC3)c2c1 [carmoxirole]
inactive: 1 nM 1.76% | 8.33 nM 1.65% | 100 nM -1.21% | 833.33 nM 0.28% | 10000 nM 0.69%

O=C(O)c1cc(=O)c2c(OCC(O)COc3cccc4oc(C(=O)O)cc(=O)c34)cccc2o1 [cromoglicic-acid]
inactive: 1 nM -0.6% | 8.33 nM -0.04% | 100 nM -1.5% | 833.33 nM 0.49% | 10000 nM -0.11%

NC(=O)c1ccc(-c2nc(-c3ccccn3)c(-c3ccc4c(c3)OCO4)[nH]2)cc1
inactive: 1 nM -0.24% | 8.33 nM 0.7% | 100 nM 0.26% | 833.33 nM -3.74% | 10000 nM -3.14%

Nc1nc(O)c2nc(Br)n([C@@H]3O[C@@H]4COP(=O)(O)O[C@H]4[C@H]3O)c2n1 [8-bromo-cGMP]
inactive: 1 nM 0.61% | 8.33 nM 2.94% | 100 nM 2.06% | 833.33 nM 1.94% | 10000 nM 1.61%

CC(=O)c1ccc2c(c1)[C@H](NC(=O)c1ccc(F)c(Cl)c1)[C@H](O)C(C)(C)O2 [tonabersat]
inactive: 1 nM -2.31% | 8.33 nM -1.2% | 100 nM -0.8% | 833.33 nM 1.11% | 10000 nM -2.32%

CO[C@@H]1[C@H](N(C)C(=O)c2ccccc2)C[C@H]2O[C@]1(C)n1c3ccccc3c3c4c(c5c6ccccc6n2c5c31)C(=O)NC4 [midostaurin]
inactive: 1 nM -10.1% | 8.33 nM -8.56% | 100 nM -8.88% | 833.33 nM -23.9% | 10000 nM -31.5%

COc1cc2c(c(OC)c1OC)-c1c(cc3c(c1OC)OCO3)C[C@H](C)[C@@](C)(O)C2 [schisandrol-B]
inactive: 1 nM 3.78% | 8.33 nM 3.17% | 100 nM 2.65% | 833.33 nM 2.33% | 10000 nM 1.68%

C=C1/C(=C\C=C2/CCC[C@]3(C)[C@@H]([C@H](C)OCCC(C)(C)O)CC[C@@H]23)C[C@@H](O)C[C@@H]1O [maxacalcitol]
inactive: 1 nM 1.71% | 8.33 nM 0.65% | 100 nM -1.77% | 833.33 nM 0.61% | 10000 nM -0.56%

C/C(=C\C(=O)OCCCCCCCCC(=O)O)C[C@@H]1OC[C@H](C[C@@H]2O[C@H]2[C@@H](C)[C@H](C)O)[C@@H](O)[C@H]1O [mupirocin]
inactive: 1 nM -1.43% | 8.33 nM -0.61% | 100 nM 0.52% | 833.33 nM 2.09% | 10000 nM 1.36%

C[C@H](CCC(=O)NCCS(=O)(=O)O)[C@H]1CC[C@H]2[C@@H]3[C@@H](O)C[C@@H]4C[C@H](O)CC[C@]4(C)[C@H]3CC[C@]12C [ursodeoxycholyltaurine]
inactive: 1 nM -1.76% | 8.33 nM 3.52% | 100 nM 1.07% | 833.33 nM -3.74% | 10000 nM -4.25%

COc1ccc(-c2oc3cc(OC)ccc3c2C(=O)c2ccc(C#N)cc2)cc1
inactive: 1 nM -2.41% | 8.33 nM -2.08% | 100 nM -3.03% | 833.33 nM -3.9% | 10000 nM 1.7%

Cc1c[nH]c2ncnc(N3CCC(CN)(C(=O)Nc4cccc(OC(=O)N(C)C)c4)CC3)c12
inactive: 1 nM -0.02% | 8.33 nM -1.69% | 100 nM 4.07% | 833.33 nM -0.25% | 10000 nM 5.79%

O=C(CCCCCCCC(=O)NCCO)NCCO [adelmidrol]
inactive: 1 nM -2.2% | 8.33 nM 2.3% | 100 nM 5.54% | 833.33 nM -1.21% | 10000 nM 0.2%

CCCCC1C(=O)N(c2ccccc2)N(c2ccccc2)C1=O [phenylbutazone]
inactive: 1 nM -0.14% | 8.33 nM 0.89% | 100 nM 0.31% | 833.33 nM 0.4% | 10000 nM 0.88%

CC(CNC(=O)c1cccnc1)NC(=O)c1cccnc1 (stereo not given) [nicaraven]
inactive: 1 nM 0.7% | 8.33 nM -0.11% | 100 nM -1.71% | 833.33 nM 0.88% | 10000 nM -0.45%

CCNCCCNCCCCNCCCNCC
inactive: 1 nM -0.97% | 8.33 nM 1.01% | 100 nM 3.25% | 833.33 nM 3.4% | 10000 nM 11.4%

Nc1ccn([C@@H]2O[C@H](CO)[C@@H](O)C2(F)F)c(=O)n1 [gemcitabine]
inactive: 1 nM 1.67% | 8.33 nM 2.4% | 100 nM -0.88% | 833.33 nM -3.94% | 10000 nM 3.81%

CC(C)(C)NC(=O)[C@@H]1CN(Cc2cccnc2)CCN1C[C@@H](O)C[C@@H](Cc1ccccc1)C(=O)N[C@H]1c2ccccc2C[C@H]1O [indinavir]
inactive: 1 nM -3.73% | 8.33 nM -5.87% | 100 nM -9.09% | 833.33 nM -8.27% | 10000 nM -10.5%

O=C(Nc1cccc(C(F)(F)F)c1)Nc1ccc(Br)cc1-c1nnn[nH]1
inactive: 1 nM 1.75% | 8.33 nM 3.12% | 100 nM 2.2% | 833.33 nM 3.69% | 10000 nM 4.81%

O=Cc1cn(Cc2ccc(Cl)cc2)c2ccccc12 [oncrasin-1]
inactive: 1 nM 1.13% | 8.33 nM -1.86% | 100 nM 2.77% | 833.33 nM 2.11% | 10000 nM 2.76%

CN1C(=O)c2c(nn(Cc3ccc(-c4cccc(F)n4)cc3)c2Nc2ccccc2)N2C1=N[C@@H]1CCC[C@@H]12
inactive: 1 nM 0.59% | 8.33 nM 1.65% | 100 nM 2.18% | 833.33 nM 3.15% | 10000 nM 0.62%

NC(=O)c1ncn([C@@H]2O[C@H](CO)[C@@H](O)[C@H]2O)c1O [mizoribine]
inactive: 1 nM -1.24% | 8.33 nM -0.82% | 100 nM 0.9% | 833.33 nM 0.29% | 10000 nM -1.77%

C[C@@H](O[C@H]1OCCN(Cc2nn(P(=O)(O)O)c(=O)[nH]2)[C@H]1c1ccc(F)cc1)c1cc(C(F)(F)F)cc(C(F)(F)F)c1 [fosaprepitant-dimeglumine]
inactive: 1 nM -0.45% | 8.33 nM 3.23% | 100 nM 1% | 833.33 nM -0.01% | 10000 nM -0.52%

Cc1ccc(C(=O)N(CCCN)[C@@H](c2oc3cc(Cl)ccc3c(=O)c2Cc2ccccc2)C(C)C)cc1
inactive: 1 nM 1.81% | 8.33 nM -1.04% | 100 nM -0.8% | 833.33 nM -2.79% | 10000 nM -24.6%

O=C(O)c1cc(=O)[nH]c(=O)[nH]1 [orotic-acid]
inactive: 1 nM -2.95% | 8.33 nM 1.49% | 100 nM -1% | 833.33 nM 0.78% | 10000 nM 0.21%
